According to PubChem BioAssay (NCATS):
Results filed as inconclusive are left out. The source made the active and inactive calls. The call rests on the fitted dose curve; in most records, active means well fitted inhibition curve with a large enough effect; inconclusive means small, poorly fitted or top-dose-only effect; inactive means flat fitted curve, though single readings scatter.

How the values were obtained:
HEK293 = experiment: Cytotoxic Profiling of Annotated Libraries Using Quantitative High-Throughput Screening (AID 1296008); conditions: Five cell lines viability, CellTiter-Glo ATP luminescence, 48-72 h; max response: hits give low values
How it was run: (§1)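 Cytotoxicity was measured as CellTiter-Glo ATP luminescence, read after 10 min at room temperature. Compound treatment of the cells lasted 48 or 72 hr at 37 degrees Celsius in a qHTS format.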

HaCat [1] = experiment: as above; conditions: Five cell lines viability, CellTiter-Glo ATP luminescence, 48-72 h; max response: hits give low values
How it was run: as §1

NIH3T3 = experiment: as above; conditions: Five cell lines viability, CellTiter-Glo ATP luminescence, 48-72 h; max response: hits give low values
How it was run: as §1

MCC-13 = experiment: qHTS assay to identify novel small-molecules to repurpose for Merkel cell carcinoma treatment (AID 1296009); conditions: MCC and control cell lines, CellTiter-Glo viability, 72 h; series mostly up to 46 µM
How it was run: (§2)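 72 hr, 37 degree celsius; NPC 8-pt / MIPE 11-pt dose response; compound pinned in DMSO; CellTiter-Glo, 10 min RT, luminescence; normalized to no-cell and DMSO controls.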

MCC-26 = experiment: as above; conditions: MCC and control cell lines, CellTiter-Glo viability, 72 h; series mostly up to 46 µM
How it was run: as §2

MKL-1 = experiment: as above; conditions: MCC and control cell lines, CellTiter-Glo viability, 72 h; series mostly up to 46 µM
How it was run: as §2

MKL-2 = experiment: as above; conditions: MCC and control cell lines, CellTiter-Glo viability, 72 h; series mostly up to 46 µM
How it was run: as §2

KB-3-1 = experiment: Cytotoxic Profiling of Annotated Libraries Using Quantitative High-Throughput Screening (AID 1296008); conditions: Five cell lines viability, CellTiter-Glo ATP luminescence, 48-72 h; max response: hits give low values
How it was run: as §1

HEK293T = experiment: qHTS assay to identify novel small-molecules to repurpose for Merkel cell carcinoma treatment (AID 1296009); conditions: MCC and control cell lines, CellTiter-Glo viability, 72 h; at 44.8 µM (top of the series) unless noted
How it was run: as §2

HACAT [2] = experiment: as above; conditions: MCC and control cell lines, CellTiter-Glo viability, 72 h; at 44.8 µM (top of the series) unless noted
How it was run: as §2
Further: nearly all actives have a fitted effect of over 60% in size.
On the % scale 0 is the no-effect control and ±100 the full control effect; potency means the concentration at half of the fitted maximal effect.

CC1(C)O[C@@H]2C[C@H]3[C@@H]4C[C@H](F)C5=CC(=O)C=C[C@]5(C)[C@@]4(F)[C@@H](O)C[C@]3(C)[C@]2(C(=O)CO)O1
inactive: max response (HEK293) 1.46% | max response (HaCat [1]) 1.62% | max response (NIH3T3) -12.6% | Potency (MCC-13) | Potency (MCC-26) | Potency (MKL-1) | Potency (MKL-2)

CC(=O)O[C@@H]1C(=O)O[C@@H]2[C@H]1OC(=O)[C@@H]2OC(C)=O
inactive: max response (HEK293) -3.32% | outcome (KB-3-1) | Potency (MCC-13) | Potency (MCC-26) | Potency (MKL-1) | Potency (MKL-2)

COC(=O)c1c(Cl)c(Cl)c(C(=O)OC)c(Cl)c1Cl
inactive: max response (HEK293) -21.7% | max response (KB-3-1) -7.26% | max response (NIH3T3) -9.58% | Potency (MCC-13) | Potency (MCC-26) | Potency (MKL-1) | Potency (MKL-2)

CCCCCCCCCCCC[N+](C)(C)Cc1ccccc1
active: Potency (HEK293) 0.841 µM | Potency (HaCat [1]) 4.73 µM | Potency (NIH3T3) 6.68 µM | Potency (MCC-26) 23.7 µM | Potency (MKL-1) 1.06 µM | Potency (MKL-2) 0.0944 µM

CC(=O)Nc1ccn(C2COC(COC(=O)c3ccccc3)O2)c(=O)n1 (stereo unspecified)
inactive: outcome (KB-3-1) | Potency (MCC-13) | Potency (MCC-26) | Potency (MKL-1) | Potency (MKL-2)
active: Potency (HEK293) 18.8 µM

Cc1cc2nc3ccc(=[N+](C)C)cc-3sc2cc1N
active: Potency (HEK293) 0.422 µM | Potency (HaCat [1]) 6.68 µM | Potency (NIH3T3) 10.6 µM | Potency (MCC-13) 2.99 µM | Potency (MKL-1) 0.596 µM | Potency (MKL-2) 0.531 µM

Nc1ccc2cc3ccc(N)cc3nc2c1
active: Potency (HEK293) 2.37 µM | Potency (HaCat [1]) 3.76 µM | Potency (MCC-13) 13.3 µM | Potency (MKL-1) 4.22 µM

Nc1ncnc2c1ncn2Cc1c(F)cccc1Cl
inactive: outcome (HEK293) | outcome (NIH3T3) | outcome (HEK293T) | Potency (MCC-13) | Potency (MCC-26) | Potency (MKL-1) | Potency (MKL-2)

CCCCN(CCCC)C(C(N)=O)c1ccc(OC)cc1 (stereo unspecified)
inactive: max response (HEK293) -5.09% | max response (HaCat [1]) 2.19% | outcome (NIH3T3) | Potency (MCC-13) | Potency (MKL-1) | Potency (MKL-2)

O=C(CCCl)NCCc1ccccc1
inactive: max response (HEK293) -1.92% | max response (HaCat [1]) 0.301% | max response (NIH3T3) -1.58% | Potency (MCC-13) | Potency (MKL-1) | Potency (MKL-2)

CC(C)=CCC/C(C)=C/CC/C(C)=C/C(=O)OCC(=O)[C@@]1(O)CC[C@H]2[C@@H]3CCC4=CC(=O)C=C[C@]4(C)[C@H]3[C@@H](O)C[C@@]21C
active: Potency (HEK293) 10.6 µM
inactive: Potency (MCC-13) | Potency (MCC-26) | Potency (MKL-1) | Potency (MKL-2)

CCCCCOc1ccccc1/C(=C\SC)n1ccnc1
inactive: max response (NIH3T3) -29.1% | Potency (MCC-13) | Potency (MCC-26)
active: Potency (HEK293) 26.6 µM

CCCCCCCCCCCCCCCC[N+](C)(C)Cc1ccccc1
active: Potency (HEK293) 5.31 µM | Potency (NIH3T3) 11.9 µM | Potency (MCC-26) 29.9 µM | Potency (MKL-1) 5.96 µM | Potency (MKL-2) 0.335 µM

COC(=O)[C@H]1[C@H]2C[C@@H]3c4[nH]c5cc(OC)ccc5c4CCN3C[C@H]2C[C@@H](OC(=O)/C=C/c2ccc(O)c(OC)c2)[C@@H]1OC
active: Potency (HEK293) 9.44 µM
inactive: Potency (MCC-13)

CCCCC(=O)OCC(=O)[C@H]1[C@H](C)C[C@H]2[C@@H]3C[C@H](F)C4=CC(=O)C=C[C@]4(C)[C@@]3(F)[C@@H](O)C[C@@]21C
inactive: max response (HaCat [1]) 1.04% | max response (KB-3-1) -3.44% | max response (NIH3T3) -6.1% | Potency (MCC-13) | Potency (MCC-26) | Potency (MKL-1) | Potency (MKL-2)

Cc1ncc([N+](=O)[O-])n1C
inactive: outcome (HEK293) | max response (NIH3T3) -19.7% | outcome (HEK293T) | Potency (MCC-13) | Potency (MCC-26) | Potency (MKL-1) | Potency (MKL-2)

CN(C)CCOC1=Cc2ccccc2Sc2ccc(Cl)cc21
inactive: outcome (HaCat [1]) | max response (KB-3-1) -15.8% | max response (NIH3T3) -0.0906% | outcome (HACAT [2]) | Potency (MCC-13) | Potency (MCC-26) | Potency (MKL-1)

CCCN(CCC)C(=O)C(CCC(=O)OCCCN1CCN(CCOC(=O)Cc2c(C)n(C(=O)c3ccc(Cl)cc3)c3ccc(OC)cc23)CC1)NC(=O)c1ccccc1 (stereo unspecified)
inactive: max response (HaCat [1]) -0.687% | max response (KB-3-1) -0.886% | max response (NIH3T3) 1.41% | Potency (MCC-13) | Potency (MCC-26) | Potency (MKL-1)

O=C(Nc1ccc(Cl)cc1)Nc1ccc(Cl)c(C(F)(F)F)c1
active: Potency (MKL-1) 21.1 µM | Potency (MKL-2) 7.5 µM
inactive: max response (HEK293) -107%

O=[N+]([O-])c1ccc(-c2nc(-c3ccc(F)cc3)c(-c3ccncc3)[nH]2)cc1
inactive: max response (HaCat [1]) -22.5%

O=C(Nc1ccc(Cl)cc1)Nc1ccc(Cl)c(Cl)c1
active: Potency (HEK293) 7.5 µM | Potency (MKL-1) 18.8 µM | Potency (MKL-2) 5.96 µM

O=C1NCCN1CCN1CCC(c2cn(-c3ccc(F)cc3)c3ccc(Cl)cc23)CC1
active: Potency (HEK293) 6.68 µM | Potency (MCC-26) 21.1 µM | Potency (MKL-1) 8.41 µM | Potency (MKL-2) 2.99 µM

CC(=O)Oc1ccc(C2(c3ccc(OC(C)=O)cc3)Oc3ccccc3NC2=O)cc1
active: Potency (HEK293) 7.5 µM
inactive: Potency (MKL-1) | Potency (MKL-2)

O=C(Nc1ccc(S(=O)(=O)N2CCOCC2)cc1)c1cc(Cl)ccc1NS(=O)(=O)c1ccc(Cl)s1
inactive: outcome (HEK293) | outcome (NIH3T3) | outcome (HEK293T) | Potency (MCC-13) | Potency (MCC-26) | Potency (MKL-1) | Potency (MKL-2)

c1ccc2occc2c1
inactive: max response (HEK293) -7.13% | max response (NIH3T3) -3.85% | Potency (MCC-13) | Potency (MCC-26) | Potency (MKL-1) | Potency (MKL-2)

O=c1[nH]sc2cc(Cl)ccc12
inactive: max response (HEK293) -119% | max response (NIH3T3) -92.7% | Potency (MKL-1) | Potency (MKL-2)
active: Potency (MCC-13) 6.68 µM
